Screening results: PubChem BioAssay, National Center for Advancing Translational Sciences (NCATS)
Only some compounds are listed: those with a hit (about 2.6% of all), similar ones and a draw of the others.
Cruzain Triton: cruzain (T. cruzi) inhibition with detergent | 200,000 tested, 0.43% active | P25779 | purified cruzain, Z-FR-AMC fluorescence, 0.01% Triton | Potency, µM, hits mostly inhibitors; further: nearly all actives have a fitted effect of over 40% in size
Target sequence (P25779 123-467 limits assumed): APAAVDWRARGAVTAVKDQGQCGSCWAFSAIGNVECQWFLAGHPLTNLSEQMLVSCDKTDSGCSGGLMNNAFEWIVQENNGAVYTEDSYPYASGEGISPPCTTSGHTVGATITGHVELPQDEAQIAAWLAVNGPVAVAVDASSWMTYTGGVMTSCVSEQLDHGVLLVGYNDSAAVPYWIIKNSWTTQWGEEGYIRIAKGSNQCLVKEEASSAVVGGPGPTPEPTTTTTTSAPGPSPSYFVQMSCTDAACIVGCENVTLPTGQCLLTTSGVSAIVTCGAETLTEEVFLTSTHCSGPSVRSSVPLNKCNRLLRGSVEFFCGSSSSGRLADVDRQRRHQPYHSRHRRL
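Sodium acetate buffer (100 mM, pH 5.5) containing 5 mM DTT and 0.01% Triton X-100 hosted 1.5 nM cruzain and test compound for 15 min at room temperature. Cleavage of 2 uM Z-FR-AMC was then tracked by fluorescence.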
Cruzain noTriton: blocks cruzain activity in detergent-free assay; P25779; purified cruzain, Z-FR-AMC fluorescence, no detergent; Potency, µM, hits mostly inhibitors; 200,000 tested, 2.3% active; AID 1476; further: nearly all actives have a fitted effect of over 40% in size
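Purified cruzain at 1.5 nM, pre-incubated 15 min with compound at room temperature in 100 mM sodium acetate pH 5.5, 5 mM DTT, 0.00005% Triton X-100. Reaction started with 2 uM Z-FR-AMC; AMC fluorescence increase over 60 s gives rate.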
Numbers stand for hits; - = inactive; ? = inconclusive; ! = not confirmed by another sample. The call rests on the fitted dose curve; in most records, active means well fitted curve in the direction sought with a large enough effect; inconclusive means small, poorly fitted or top-dose-only effect, or another doubt; inactive means no such curve, though single readings can be large; an effect the other way counts as inactive or inconclusive.

SMILES	Cruzain Triton	Cruzain noTriton
O=C(Nc1ccccc1F)c1ccc(CNS(=O)(=O)c2cccc(C(F)(F)F)c2)cc1	-	?
O=S(=O)(Nc1nc2ccccc2nc1N1CCN(c2ccccc2)CC1)c1ccc(F)cc1	-	32µM
CN(CC(=O)Nc1ccc(C#N)cc1)Cc1ccc(Cl)cc1	-	-
COc1ccccc1-c1nc(C#N)c(N2CCN(C(c3ccccc3)c3ccccc3)CC2)o1	25µM	7.9µM
CCOc1ccc(-n2c(=O)c3c4c(sc3n(CC(=O)NC(C)CC)c2=O)CCCC4)cc1 (configuration not stated)	-	-
CC1CN(C(=O)N2CCC(C(=O)NC3CCCCCC3)CC2)c2ccccc2O1 (configuration not stated)	-	7.9µM
COc1ccc(Nc2nc(-c3sc(NC(C)=O)nc3C)cs2)cc1	-	-
O=C(Oc1ccccc1)N1CCC2(CC1)CCN(c1cccc(-c3ccccc3)c1)CC2	-	-
COc1ccc(Cl)cc1NC(=O)c1cc(-c2ccccc2O)n[nH]1	-	10µM
CCOC(=O)C1=C(N)n2c(s/c(=C/c3ccco3)c2=O)=C(C(=O)OC)C1c1ccco1 (configuration not stated)	-	13µM
O=C(O)c1cc2cc(Cl)cc(Cl)c2oc1=O	-	?
COc1cc(/C=N/NC(=O)COc2c(C)cc([N+](=O)[O-])cc2C)ccc1OC(=O)c1ccccc1Br	-	10µM
COC(=O)c1ccc(CS(=O)(=O)c2ccccc2C)o1	-	16µM
Cc1ccc(-c2cn(-c3ccc(Cl)cc3)c(S(=O)(=O)CC(=O)Nc3ccccc3)n2)cc1	-	16µM
Cn1c(C(=O)N2CCN(C(=O)c3ccco3)CC2)cc2c(=O)n3ccccc3nc21	25.1µM	?
NS(=O)(=O)c1ccc(-c2ccc([As](=O)(O)O)cc2)cc1	-	-
COc1ccc(Cl)cc1S(=O)(=O)NCc1ccc2c(c1)CCN2C(=O)c1cccc(C)c1	-	-
CCOc1ccc(-c2cc(C)n3nc(C(=O)Nc4cc(Cl)ccc4O)cc3n2)cc1	-	-
CCCCOc1ccc(C(=O)NCC(c2ccc(Cl)cc2)N2CCOCC2)cc1 (configuration not stated)	-	?
COc1ccc(C(=O)Nc2ccc(OC)c(OC)c2)cc1	-	-
N#C/C(=C\c1cccs1)C(=O)NCc1ccccc1	-	-
O=S(=O)(c1ccc2[nH]c3c(c2c1)CCCCC3)N1CCN(c2cccc(Cl)c2)CC1	-	7.9µM
CCOc1ccccc1NC(=O)c1ccccc1-c1nc(-c2ccccc2)no1	-	-
CCOc1ccc2c(c1)c1nnc(SCC(=O)N3CCCCC3C)nc1n2C (configuration not stated)	-	?
CCOc1ccccc1C(=O)NCc1ccc2c(c1)CCN2C(C)=O	-	-
SMILES	Cruzain Triton	Cruzain noTriton
NS(=O)(=O)c1ccc(NC(=O)C2Cc3ccccc3N2C(=O)c2ccccc2)cc1 (configuration not stated)	-	-
CC(C)c1ccc(C(=O)Nc2ccc(N3CCOCC3)cc2)cc1	-	-
CSC1=NSC2=NC(=O)/C(=C\c3coc4ccccc4c3=O)C(=N)N12	-	?
COc1ccc(NC(=O)Cn2c(=O)n(-c3ccc(C)c(C)c3)c(=O)c3c(C)c(C)sc32)cc1	-	-
COc1ccc(-n2ccnc(NCc3cccs3)c2=O)cc1OC	-	-
Cc1ccc(N2CCn3c2nc2c3c(=O)n(CCCc3ccccc3)c(=O)n2C)cc1	-	-
C=CCn1c(=N)c(C(=O)NCCCOC)cc2c(=O)n3ccccc3nc21	31.6µM	25.1µM
O=C(C1CCC(Cn2c(=O)c3sccc3n(Cc3cccc(F)c3)c2=O)CC1)N1CCOCC1 (configuration not stated)	-	?
COc1ccc(C2CC(=O)c3cnc4c(-c5ccc(F)cc5)c(C)nn4c3C2)cc1OC (configuration not stated)	-	-
CCN(CC)CCn1c2ccc(F)cc2c2nc(C)sc21	-	-
FC(F)(F)c1cc(CO[C@H]2CCCN[C@H]2c2ccccc2)cc(C(F)(F)F)c1	-	-
CC(C)(C)c1ccc(C(=O)Nc2ccc(NC(=O)c3ccc(Cl)c(Cl)c3)cc2)cc1	-	-
O=C(Nc1ncc(S(=O)(=O)c2ccc([N+](=O)[O-])cc2)s1)c1cccc2ccccc12	-	12.6µM
CCC(CC)C1=NN2C(=N)/C(=C\c3cc(C)n(-c4cccc(C)c4)c3C)C(=O)N=C2S1	-	25µM
COc1ccccc1NC(=O)C(=O)NCCc1csc(-c2cccc(F)c2)n1	-	-
CCN(Cc1ccccc1)C(=O)c1cc2ccc3cccnc3c2[nH]1	-	-
N#Cc1ccc(CN2CCC3(CC2)CCN(C(=O)c2cc(C(F)(F)F)cc(C(F)(F)F)c2)CC3)cc1	-	-
CC1=CSC2=NC(=O)/C(=C\c3cccn3-c3ccccc3)C(=N)N12	-	13µM
COc1ccc(N2CCN(C(CNC(=O)c3c(F)cccc3F)c3ccc4c(c3)OCO4)CC2)cc1 (configuration not stated)	-	-
Cc1ccccc1CCNC(=O)c1ccc(NC(=O)N2CC(C)Sc3ccccc32)cc1 (configuration not stated)	-	?
Cc1sc2nc(SCc3nc4ccccc4[nH]3)n(Cc3ccco3)c(=O)c2c1C	-	32µM
Cc1ccc(Nc2c(-c3cc(Br)ccc3F)nc3cc(C)ccn23)cc1	-	-
COc1ccc(Cl)cc1N/C(N)=N/c1nc(CSc2ccc(C)cc2)cc(=O)[nH]1	-	?
CC1(C)C(C(=O)O)N2C(=O)CC2S1(=O)=O (configuration not stated)	-	-
Cc1cccc2cc(C#N)c(SCC(=O)N3CC(=O)Nc4ccccc43)nc12	-	25.1µM
SMILES	Cruzain Triton	Cruzain noTriton
c1ccc(-c2ccc(C3=Nn4c(nnc4-c4cc(-c5ccccc5)n[nH]4)SC3)cc2)cc1	-	3.2µM
Cc1cccc(-c2nc(SCCCOc3ccc(Cl)c(C)c3)n3[nH]c(=O)cc3n2)c1	-	-
Cc1cc2cc(C#N)c(NCCNC(=S)NCCCN3CCOCC3)nc2cc1C	25µM	?
O=C(Nc1ccc(Cn2cccn2)cc1)c1ccc(COc2cccc(Br)c2)cc1	-	-
COc1cccc(/C=C/c2nc(C#N)c(NCCc3ccccc3)o2)c1	-	-
COc1cccc(C2C(=O)N(C3CCCCC3)CC(=O)N2CCc2ccc(OC)c(OC)c2)c1 (configuration not stated)	-	-
Cc1ccc2oc3c(c(=O)c2c1)C(c1ccccc1F)N(CCCN(C)C)C3=O (configuration not stated)	-	-
COc1ccc(NS(=O)(=O)c2ccc3c(c2)CCCN3C(=O)C2CCC2)cc1OC	-	-
CCNc1ncc2nc(-c3ccc(OC)cc3)c(=O)n(CCc3ccccc3)c2n1	-	-
CCc1nnc(NC(=O)c2ccc(-c3ccc(Cl)cc3)o2)s1	-	15.8µM
COc1ccc(C2c3[nH]c4ccccc4c3CCN2C(=O)CCC2CCCC2)cc1 (configuration not stated)	-	16µM
CS(=O)(=O)N1CCC[C@@]2(CCN(C(c3ccccc3)c3ccccc3)C2)C1	-	-
COc1cccc(/C=C/c2nc(C#N)c(N3CCCCCC3)o2)c1	-	-
CCOC(=O)Cc1cc(=O)n(-c2nc3ccccc3s2)[nH]1	18µM	?
O=c1c2cccnc2n(Cc2ccccc2F)c(=O)n1Cc1ccc(F)cc1	-	-
COc1ccc(-c2cc([C@H](O)C3CCCCN3)c3ccccc3n2)cc1 (some centres not stated)	-	-
NC[C@@H](O)CSP(=O)(O)O	-	-
O=C1NC(=S)N/C1=C\c1cccc([N+](=O)[O-])c1	-	?
COc1cc(C2CC(=O)N(CC(=O)Nc3ccccc3F)c3ccccc3S2)cc(OC)c1OC (configuration not stated)	-	?
